These results are taken from PubChem BioAssay (EPA / NIEHS).

Where “and” joins values, the source holds several entries; their conditions need not be identical. Equal entries are not always repeated. More than one record can exist for a structure, and the calls need not agree. Calls of active or inactive are those of the source. The calls were made as follows: active = hit-call score of the fitted dose curve at least 0.9, where 1 is the maximum; inactive = score below 0.9.

Assay [1] is described as follows: BSK_3C_TissueFactor: BioMAP Diversity Plus: 3C Assay for Tissue Factor Biomarker Activity (AID 2282997). The conditions noted are these: BioMAP 3C HUVEC, tissue factor biomarker readout; actives raise or lower the signal. In a few lines: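 Endothelial monolayers (human umbilical vein, primary) are dosed, incubated 24 h, and assayed for Tissue Factor by ELISA; DMSO serves as negative control for bidirectional fitting.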

Read-out in assay [2]: Interleukin-8 (IL8), CXCL8 (gene 3576)
Kind of assay: BSK_3C_IL8: BioMAP Diversity Plus: 3C Assay for Interleukin-8 (IL8) Biomarker Activity (AID 2283020). The note with it: primary human endothelial cells (HUVEC); actives raise or lower the signal. In a few lines: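 Human vascular endothelial cells (umbilical vein) in the 3C system; IL-8 level detected by ELISA at 24 h post-dose, with DMSO as baseline.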

Read-out in assay [3]: Thrombomodulin, THBD (gene 7056)
Kind of assay: BSK_3C_Thrombomodulin: BioMAP Diversity Plus: 3C Assay for Thrombomodulin Biomarker Activity (AID 2283029). The note with it: primary human endothelial cells (HUVEC); actives raise or lower the signal. The method in brief: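 Thrombomodulin ELISA, human primary HUVEC, 24 h post-dose; data fitted in both directions relative to DMSO.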

Read-out in assay [4]: Urokinase-type plasminogen activator receptor (uPAR), PLAUR (gene 5329)
As to the kind of experiment: BSK_4H_uPAR: BioMAP Diversity Plus: 4H Assay for Urokinase-type plasminogen activator receptor (uPAR) Biomarker Activity (AID 2283030). The note with it: primary human endothelial cells (HUVEC); actives raise or lower the signal. In a few lines:
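Endpoint derived via bidirectional curve fitting against DMSO baseline; readout was ELISA detection of uPAR on umbilical vein endothelial cells at 24 h post-treatment, with SRB-stained parallel cultures assessing cytotoxicity.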

Read-out in assay [5]: Monokine induced gamma interferon (MIG), CXCL9 (gene 4283)
As to the kind of experiment: BSK_CASM3C_MIG: BioMAP Diversity Plus: CASM3C Assay for Monokine induced gamma interferon (MIG) Biomarker Activity (AID 2283048).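 Also: MIG protein level measured by ELISA.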 The conditions noted are these: primary human coronary artery smooth muscle cells; actives raise or lower the signal.

Read-out in assay [6]: serum amyloid A (SAA), SAA1 (gene 6288)
As to the kind of experiment: BSK_CASM3C_SAA: BioMAP Diversity Plus: CASM3C Assay for serum amyloid A (SAA) Biomarker Activity (AID 2283049).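 Also: SAA protein level quantified by ELISA.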 The conditions noted are these: primary human coronary artery smooth muscle cells; actives raise or lower the signal.

Read-out in assay [7]: Thrombomodulin, THBD (gene 7056)
As to the kind of experiment: BSK_CASM3C_Thrombomodulin: BioMAP Diversity Plus: CASM3C Assay for Thrombomodulin Biomarker Activity (AID 2283051).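 Also: thrombomodulin protein level measured by ELISA 24 h after dosing.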 The conditions noted are these: primary human coronary artery smooth muscle cells; actives raise or lower the signal.

Read-out in assay [8]: Vascular cell adhesion molecule 1 (VCAM1), VCAM1 (gene 7412)
Kind of assay: BSK_CASM3C_VCAM1: BioMAP Diversity Plus: CASM3C Assay for Vascular cell adhesion molecule 1 (VCAM1) Biomarker Activity (AID 2283055).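 Also: VCAM-1 protein level quantified by ELISA on the cells.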 The conditions noted are these: primary human coronary artery smooth muscle cells; actives raise or lower the signal.

Read-out in assay [9]: Interleukin-8 (IL8), CXCL8 (gene 3576)
As to the kind of experiment: BSK_LPS_IL8: BioMAP Diversity Plus: LPS Assay for Interleukin-8 (IL8) Biomarker Activity (AID 2283078). The conditions noted are these: primary human HUVEC with PBMC; actives raise or lower the signal. In a few lines:
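In this LPS system, chemical-treated human umbilical vein endothelium/PBMC co-cultures were harvested at 24 h for IL-8 ELISA.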

Read-out in assay [10]: Monocyte Chemoattractant Protein-1 (MCP1), CCL2 (gene 6347)
Kind of assay: BSK_hDFCGF_MCP1: BioMAP Diversity Plus: hDFCGF Assay for Monocyte Chemoattractant Protein-1 (MCP1) Biomarker Activity (AID 2284285). The note with it: primary human foreskin fibroblasts. The method in brief:
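Human foreskin fibroblasts (hDFCGF system) were exposed to compound and secreted MCP-1 was measured by ELISA after 24 hours. Activity was fitted relative to DMSO. Cytotoxicity was checked by SRB total-protein staining in parallel cultures.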

The nature of assay [11]: ATG_CRE_CIS: Attagene CIS-FACTORIAL HepG2 Assay for human cAMP Responsive Element (CRE) binding protein 3 (AID 2282926). The note with it: HepG2 CRE cis-reporter, Attagene multiplexed mRNA; actives raise or lower the signal. The method in brief:
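Transfected HepG2 were treated for 24 hours, then RNA was extracted and reporter cDNA amplified with sequence-specific primers. Labelled fragments were separated by capillary electrophoresis, and the CRE signal was fitted bidirectionally with DMSO as baseline.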

Assay [12] in a line: ATG_DR4_LXR_CIS: Attagene CIS-FACTORIAL HepG2 Assay for human Liver X Receptor (LXR), DR4 submotif (AID 2282929). The conditions noted are these: HepG2 Attagene DR4 cis-reporter, mRNA transcription; actives raise or lower the signal. In a few lines: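 DR4 cis-reporter in HepG2, 24 h exposure. Detection: RT-PCR, 6-FAM labelling, CE fragment analysis. Endpoint fitted bidirectionally, DMSO = baseline.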

Assay [13] can be described thus: ATG_AP_1_CIS: Attagene CIS-FACTORIAL HepG2 Assay for human Activator Protein 1 (AP-1) (AID 2282931). The note with it: HepG2 Attagene cis-factorial AP-1 reporter mRNA; actives raise or lower the signal. In a few lines: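 Cis-regulated reporter units transiently expressed in HepG2 report endogenous transcription-factor activity. Signal: reporter mRNA at 24 h, via RT-PCR and fluorescent capillary electrophoresis. Endpoint derived by bidirectional fitting, DMSO as negative control.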

In assay [14] the target is Hepatocyte nuclear factor 3-beta (Homo sapiens) (UniProt Q9Y261). Kind of assay: ATG_FoxA2_CIS: Attagene CIS-FACTORIAL HepG2 Assay for human Forkhead box A2 (FOXA2) (AID 2282942). The conditions noted are these: HepG2 cis-reporter transcription factor activity, 24 h; actives raise or lower the signal. The method in brief: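 Measured: reporter mRNA induction or loss in HepG2 transiently carrying multiple cis-regulated reporter units, 24 h after dosing. Quantified by RT-PCR plus capillary electrophoresis, normalised to DMSO.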

Assay [15] concerns the target Heat shock factor protein 1 (Homo sapiens) (UniProt Q00613). As to the kind of experiment: ATG_HSE_CIS: Attagene CIS-FACTORIAL HepG2 Assay for human Heat Shock Transcription Factor 1 (HSE) (AID 2282953). The note with it: HepG2 HSE cis-reporter, Attagene RNA transcription; actives raise or lower the signal. In a few lines:
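HepG2 cells transiently transfected with multiple reporter transcription units under cis-regulatory promoter control, measuring endogenous transcription factor activity. After 24 h chemical exposure, reporter mRNA quantified by RT-PCR, fluorescent labelling, HpaI digestion and capillary electrophoresis; bidirectional fit versus DMSO.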

A short description of assay [16]: ATG_RORE_CIS: Attagene CIS-FACTORIAL HepG2 Assay for human RAR-related Orphan Receptor Element (RORE) (AID 2282959). The conditions noted are these: HepG2 Attagene cis-factorial RORE reporter, mRNA; actives raise or lower the signal. In a few lines:
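Transiently transfected HepG2 reporter cells were treated 24 h. Reporter transcripts were detected by RT-PCR and capillary electrophoresis, with bidirectional fitting against DMSO.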

In assay [17] the target is Nuclear respiratory factor 1 (Homo sapiens) (UniProt Q16656). Kind of assay: ATG_NRF1_CIS: Attagene CIS-FACTORIAL HepG2 Assay for human Nuclear Respiratory Factor 1 (NRF1) Orphan Gene (AID 2282987). The conditions noted are these: HepG2 NRF1 cis-element reporter, Attagene multiplex; actives raise or lower the signal. The method in brief: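 Using DMSO as baseline, gain- or loss-of-signal was fitted for reporter mRNA levels in HepG2 cells transiently transfected with cis-regulated reporter units. Samples were taken 24 h after dosing and read by RT-PCR with capillary electrophoresis.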

A short description of assay [18]: ATG_NFI_CIS: Attagene CIS-FACTORIAL HepG2 Assay for human Nuclear Factor I (NFI) (AID 2282989). The note with it: HepG2 cis-regulatory reporter, NFI response element transcription; actives raise or lower the signal. The method in brief:
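HepG2 cells transiently transfected with cis-element-driven multiplexed reporter transcription units, dosed for 24 h. Reporter mRNA quantified by RT-PCR, fluorescent labelling, HpaI digestion and capillary electrophoresis; bidirectional fit versus DMSO baseline.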

Assay [19] in a line: ATG_NRF2_ARE_CIS: Attagene CIS-FACTORIAL HepG2 Assay for human Nuclear Factor Erythroid 2 Related Factor 2 (NFR2) response to Antioxidant Response Elements (ARE) (AID 2282992). The conditions noted are these: HepG2 Attagene ARE/NRF2 reporter, transcription factor activity; actives raise or lower the signal. In a few lines:
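HepG2 cells transiently transfected with multiplexed cis-regulated reporter transcription units measure endogenous transcription factor activity. Reporter mRNA at 24 h is quantified by RT-PCR, fluorescent labelling and capillary electrophoresis, with bidirectional fitting relative to DMSO.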

Assay [20] deals with Cellular tumor antigen p53 (Homo sapiens) (UniProt P04637). As to the kind of experiment: ATG_p53_CIS: Attagene CIS-FACTORIAL HepG2 Assay for human p53 Transcription Factor (AID 2282994). The note with it: HepG2 p53 cis-element reporter, Attagene mRNA; actives raise or lower the signal. In a few lines: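 HepG2 cells transiently transfected with multiplexed cis-regulated reporter transcription units read endogenous TF activity. After 24 h compound exposure, reporter mRNA was quantified by RT-PCR, fluorescent labelling, HpaI digestion and capillary electrophoresis; bidirectional fits versus DMSO baseline.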
Cellular tumor antigen p53 (Homo sapiens), sequence (P04637 whole entry, looked up): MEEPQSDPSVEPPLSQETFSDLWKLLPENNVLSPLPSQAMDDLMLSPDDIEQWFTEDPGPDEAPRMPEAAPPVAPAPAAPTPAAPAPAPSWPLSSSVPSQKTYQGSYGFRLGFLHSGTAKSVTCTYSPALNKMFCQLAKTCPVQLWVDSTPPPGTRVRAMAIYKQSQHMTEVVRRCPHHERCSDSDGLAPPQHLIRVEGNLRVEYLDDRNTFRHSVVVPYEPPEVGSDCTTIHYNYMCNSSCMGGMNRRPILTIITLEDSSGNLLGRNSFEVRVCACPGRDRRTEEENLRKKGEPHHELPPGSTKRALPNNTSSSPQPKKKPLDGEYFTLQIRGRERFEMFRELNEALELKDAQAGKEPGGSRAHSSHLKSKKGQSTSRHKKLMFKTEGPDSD

Hepatocyte nuclear factor 3-beta (Homo sapiens), sequence (Q9Y261 whole entry, looked up): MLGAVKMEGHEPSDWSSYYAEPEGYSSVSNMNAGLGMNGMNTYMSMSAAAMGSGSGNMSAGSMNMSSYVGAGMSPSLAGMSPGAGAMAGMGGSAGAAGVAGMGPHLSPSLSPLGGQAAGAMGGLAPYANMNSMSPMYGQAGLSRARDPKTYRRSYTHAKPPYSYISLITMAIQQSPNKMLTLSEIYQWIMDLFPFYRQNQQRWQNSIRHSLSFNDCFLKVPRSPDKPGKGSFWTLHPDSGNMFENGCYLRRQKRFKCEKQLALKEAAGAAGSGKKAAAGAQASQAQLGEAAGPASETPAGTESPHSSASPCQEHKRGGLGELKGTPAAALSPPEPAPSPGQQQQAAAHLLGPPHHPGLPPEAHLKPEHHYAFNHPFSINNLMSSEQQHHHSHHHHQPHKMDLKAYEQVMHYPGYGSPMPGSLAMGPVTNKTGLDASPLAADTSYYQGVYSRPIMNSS
Nuclear respiratory factor 1 (Homo sapiens), sequence (Q16656 whole entry, looked up): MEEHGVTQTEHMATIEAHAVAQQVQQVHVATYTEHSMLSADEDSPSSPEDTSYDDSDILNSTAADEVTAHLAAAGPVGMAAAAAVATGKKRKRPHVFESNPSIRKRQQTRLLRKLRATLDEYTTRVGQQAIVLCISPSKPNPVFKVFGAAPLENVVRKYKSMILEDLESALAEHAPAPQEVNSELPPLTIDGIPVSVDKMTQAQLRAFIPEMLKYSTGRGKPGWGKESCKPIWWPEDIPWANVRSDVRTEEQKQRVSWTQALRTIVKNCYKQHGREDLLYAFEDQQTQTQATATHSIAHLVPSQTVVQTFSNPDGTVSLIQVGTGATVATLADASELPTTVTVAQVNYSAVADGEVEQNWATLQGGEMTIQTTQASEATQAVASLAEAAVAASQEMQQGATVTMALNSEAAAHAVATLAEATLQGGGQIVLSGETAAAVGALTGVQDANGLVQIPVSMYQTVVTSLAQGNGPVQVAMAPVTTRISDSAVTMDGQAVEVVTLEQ
Heat shock factor protein 1 (Homo sapiens), sequence (Q00613 whole entry, looked up): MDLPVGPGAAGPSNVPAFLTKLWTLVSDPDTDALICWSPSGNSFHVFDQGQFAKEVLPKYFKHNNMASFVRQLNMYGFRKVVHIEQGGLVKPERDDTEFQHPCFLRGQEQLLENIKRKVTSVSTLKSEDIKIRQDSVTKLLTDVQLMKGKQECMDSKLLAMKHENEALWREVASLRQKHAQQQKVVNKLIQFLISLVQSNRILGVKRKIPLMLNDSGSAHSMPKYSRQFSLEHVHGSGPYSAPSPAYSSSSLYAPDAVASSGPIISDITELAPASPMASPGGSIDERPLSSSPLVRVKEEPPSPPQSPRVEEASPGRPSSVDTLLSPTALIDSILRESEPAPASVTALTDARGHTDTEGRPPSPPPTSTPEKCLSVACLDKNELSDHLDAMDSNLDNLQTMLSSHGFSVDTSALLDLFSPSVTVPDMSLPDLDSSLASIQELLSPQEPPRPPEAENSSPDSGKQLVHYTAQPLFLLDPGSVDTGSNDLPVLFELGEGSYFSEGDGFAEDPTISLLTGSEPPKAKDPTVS

`CCCCC(CC)COC(=O)C=Cc1ccc(OC)cc1` (stereo not drawn): the AC50 in [1] is 5.17 µM (active) and 7.14 µM (active); in [2], 30.8 µM (active) and 28.7 µM (active); in assay [3], 9.77 µM (active) and 8.63 µM (active); in assay [5], 32.4 µM (active); in assay [6] it was 32.3 µM (active); in [8], 14.9 µM (active). Moreover, the results for the AC50 in assay [9] and in assay [10] were 12.9 µM (active) and 8.08 µM (active), respectively. Further, the result in assay [4], in assay [5], in assay [6], in [7], in assay [8] and in assay [9] was inactive. Further, the outcome in [10] was inactive.
`O=C(O)/C=C\C(=O)O`: the compound was called inactive in assay [11], in [12], in [13], in assay [14], in assay [15] and in assay [16]. Further, the compound was called inactive in [17], in assay [18], in assay [19] and in [20].
On to `COc1ccc(C(=O)c2ccccc2O)c(O)c1`, for which the AC50 in [1] is 20 µM (active) and 17.9 µM (active); in assay [2] it was 7.28 µM (active); in assay [4] it was 10.2 µM (active); in assay [5], 20 µM (active) and 16.1 µM (active); in assay [8], 13.4 µM (active) and 3.97 µM (active). The outcome in assay [2], in assay [3], in [4], in [6], in assay [7] and in [9] was inactive. Also, the result in assay [10] was inactive.
As for `CC[N+](CC)(CC(=O)Nc1c(C)cccc1C)Cc1ccccc1` (tested in a mixture with another compound), the call in assay [11], in assay [12], in assay [13], in assay [14], in assay [16] and in [17] was inactive. The result in assay [18], in assay [19], in assay [1], in assay [2], in assay [3] and in [4] was inactive. Besides, the result in assay [5], in [6], in assay [7], in [8], in [9] and in [10] was inactive.
`C1CN(CCOCCN2CCOCC2)CCO1`: the result in assay [1], in assay [2], in assay [3], in [4], in [5] and in assay [6] was inactive. For the same compound, the result in assay [7], in assay [8], in assay [9] and in assay [10] was inactive. Besides, the AC50 in assay [2] is 9.48 µM (active); in [5], 1.82 µM (active); in assay [9], 4.01 µM (active).

The AC50 is the midpoint of the concentration-response curve, whichever way the signal moves.
